Only some compounds are listed: those with a hit (about 11% of all), similar ones and a draw of the others.
JMJD2A Tudor: inhibitors of human JMJD2A Tudor domain; O75164; AlphaScreen JMJD2A-Tudor / H3K4me3 peptide binding; AID 504339; actives 4.4% (n = 390,000); Potency, µM (highest dose often 114 µM), inactives show top-dose activity change, negative = inhibition, most hits filed as inhibitors; further: on the % scale 0 is the no-effect control and ±100 the full control effect; nearly all actives have a fitted effect of over 50% in size
G9a inh: blocks human histone lysine methyltransferase G9a; Q96KQ7; actives 8.8% (n = 350,000); G9a H3K9 monomethylation, AlphaScreen, 2 h; Potency, µM (doses to about 102 µM), for inactives: top-dose activity, negative = inhibition, actives largely listed as inhibitors; further: on the % scale 0 is the no-effect control and ±100 the full control effect; nearly all actives have a fitted effect of over 75% in size
Target sequence (Q96KQ7 913-1193 limits assumed): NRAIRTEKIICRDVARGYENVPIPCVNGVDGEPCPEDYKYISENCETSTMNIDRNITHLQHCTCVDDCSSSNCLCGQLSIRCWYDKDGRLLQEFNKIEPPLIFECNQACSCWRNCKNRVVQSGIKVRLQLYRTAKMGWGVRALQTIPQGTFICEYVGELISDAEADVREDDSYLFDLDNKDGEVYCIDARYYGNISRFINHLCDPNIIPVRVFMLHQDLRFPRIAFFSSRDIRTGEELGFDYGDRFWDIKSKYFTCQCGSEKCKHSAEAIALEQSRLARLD
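Compounds were preincubated with 20 nM G9a for 15 min, after which biotinylated H3K9 peptide (500 nM) and SAM (20 uM) started a 2 h room-temperature reaction. Monomethylated product was quantified by antibody-based AlphaScreen chemiluminescence.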
HP1b chromo inh: blocks HP1-beta chromodomain binding to methylated histone tails | P83916 | AlphaScreen HP1-beta / biotin-H3K9me3 peptide binding | Potency, µM (series often up to 114 µM), for the others: at the top dose activity change, negative = inhibition, actives largely listed as inhibitors | actives 0.56% (n = 390,000); further: nearly all actives have a fitted effect of over 70% in size
Target sequence (P83916 whole entry, looked up): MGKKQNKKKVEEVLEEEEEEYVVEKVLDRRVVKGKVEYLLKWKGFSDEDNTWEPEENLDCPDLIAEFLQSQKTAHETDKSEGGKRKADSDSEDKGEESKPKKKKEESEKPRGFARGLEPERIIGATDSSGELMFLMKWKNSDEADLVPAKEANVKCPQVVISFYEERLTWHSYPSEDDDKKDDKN
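AlphaScreen: HP1-beta (50 nM) preformed 30 min with biotin-H3(1-18)K9me3 peptide (50 nM) in PBS pH 7.4, 0.01% Tween-20. Compound added for 30 min at RT, then streptavidin donor/nickel chelate acceptor beads (10 ug/mL) for 30 min.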
L3MBTL1 inh: L3MBTL1 (human) inhibition; Q9Y468; AlphaScreen L3MBTL1–H3K9me1 peptide binding; Potency, µM (titrated, usually from 57.1 µM), for the others: at the top dose activity, negative = inhibition, hits mostly inhibitors; actives 0.66% (n = 230,000); AID 485360; further: on the % scale 0 is the no-effect control and ±100 the full control effect; nearly all actives have a fitted effect of over 60% in size
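Displacement of a biotinylated histone H3(1-15) peptide monomethylated at Lys9 (75 nM) from L3MBTL1 (50 nM) was measured by AlphaScreen after a 30 min room-temperature compound incubation; cefsulodin titration served as intraplate control.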
BAZ2B inh: inhibitors of human BAZ2B bromodomain. AlphaScreen BAZ2B-H3K14Ac peptide displacement. Potency, µM (top dose mostly 114 µM), inactives show at the top dose activity change, negative = inhibition, hits mostly inhibitors. actives 4.4% (n = 360,000). AID 504333; further: on the % scale 0 is the no-effect control and ±100 the full control effect; nearly all actives have a fitted effect of over 60% in size
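BAZ2B 50 nM plus b-H3(5-23)K14Ac 50 nM, PBS pH 7.4/0.01% Tween-20, 30 min RT; compound added (max 110 uM), 30 min RT; streptavidin donor/Ni-chelate acceptor beads 10 ug/mL final, 20 min dark; AlphaScreen read.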
Starred values were filed as active, the others as inactive; ! = not active in a repeat; [ ] = remark or other dose. The call rests on the fitted dose curve; in most records, active means well fitted inhibition curve with a large enough effect; inconclusive means small, poorly fitted or top-dose-only effect; inactive means no such curve, though single readings can be large or run the other way. Potency means the concentration at half of the fitted maximal effect.

Results for CCC(c1nnnn1Cc1ccccc1)N1CCN(c2ccc(OC)cc2)CC1 (stereo not drawn) ?
JMJD2A Tudor: inconclusive; G9a inh: 13µM*; HP1b chromo inh: -4%; L3MBTL1 inh: -24%; BAZ2B inh: inconclusive

How did COc1ccc(NC(=O)CSc2nc3c(cc2C#N)CN(C)CC3)cc1 do in these assays?
JMJD2A Tudor: -19%; G9a inh: 11µM*; HP1b chromo inh: -3%; BAZ2B inh: -9%

How did O=C(NCc1cccnc1)c1ccc(Cl)c(S(=O)(=O)N2CCCCCC2)c1 do in these assays?
JMJD2A Tudor: 25µM*; G9a inh: -1%; HP1b chromo inh: 5%; L3MBTL1 inh: 1%; BAZ2B inh: -9%

How did COc1ccc(Cl)cc1NC(=O)CN(C)C(=O)c1ccc(N2CCCCC2)c([N+](=O)[O-])c1 do in these assays?
JMJD2A Tudor: inconclusive; G9a inh: 7.9µM*; HP1b chromo inh: inconclusive; L3MBTL1 inh: -15%; BAZ2B inh: inconclusive

Results for Cc1cccc(N2CCN(C(=S)c3ccc(-c4ccccc4[N+](=O)[O-])o3)CC2)c1 ?
JMJD2A Tudor: 8.9µM*; G9a inh: 11µM*; HP1b chromo inh: 16µM*; L3MBTL1 inh: inconclusive; BAZ2B inh: 10µM*

Results for COc1ccc(CNC(=O)c2sc3nc4n(c(=O)c3c2C)CCCCC4)cc1 ?
JMJD2A Tudor: 89µM*; G9a inh: 14µM*; HP1b chromo inh: 3%; BAZ2B inh: 16µM*

How did Nc1nsc2ccccc12 do in these assays?
JMJD2A Tudor: -1%; G9a inh: 40µM*; HP1b chromo inh: 7%; L3MBTL1 inh: -3%; BAZ2B inh: 11%

What do the screens show for `CCCCc1nc2ccccc2n1CC(=O)N(COCC)c1c(C)cccc1CC`?
JMJD2A Tudor: -6%; G9a inh: -5%[59 µM]; HP1b chromo inh: 63%; BAZ2B inh: -2%

Results for CCCN1CCN(CCCNC(=O)c2c(C)nn(-c3ccc(F)cc3)c2-n2cccc2)CC1 ?
JMJD2A Tudor: 7%; G9a inh: 1%[59 µM]; HP1b chromo inh: 32%; BAZ2B inh: -12%

What do the screens show for `COc1ccc(-c2cn3cc(C)ccc3n2)cc1F`?
JMJD2A Tudor: 20µM*; G9a inh: 3%[12.7 µM]; HP1b chromo inh: -16%; L3MBTL1 inh: 2%; BAZ2B inh: inconclusive

What do the screens show for `CC(=O)c1cccc(Nc2cc(C)nc3nc(-c4ccccc4C)nn23)c1`?
JMJD2A Tudor: -19%; G9a inh: 0%[59 µM]; HP1b chromo inh: 26%; BAZ2B inh: -9%

What do the screens show for `CONC(=O)C[C@@H](C#N)NC(=O)[C@@H]1CCCN1C(=O)[C@@H](NC(=O)c1ccc(N)c(Cl)c1)C(C)(C)C`?
JMJD2A Tudor: -26%

What do the screens show for `COc1ccc(OC)c(NCc2cccn2-c2nnc(N3CCCCC3)s2)c1`?
JMJD2A Tudor: 50µM*; G9a inh: 8.9µM*; HP1b chromo inh: inconclusive; BAZ2B inh: -37%[57.1 µM]

How did NC(=O)C1CCN(c2nc(-c3ccccc3N)cs2)CC1 do in these assays?
JMJD2A Tudor: -14%; G9a inh: inconclusive; HP1b chromo inh: 49%; L3MBTL1 inh: -1%; BAZ2B inh: inconclusive

What do the screens show for `COc1cc(/C=N/n2c(-c3ccccc3)n[nH]c2=S)ccc1O`?
JMJD2A Tudor: 5µM*; G9a inh: 2.2µM*; HP1b chromo inh: 4%; L3MBTL1 inh: -12%; BAZ2B inh: -2%

How did COc1ccc(CC2=CC(=O)c3ccccc3C2=O)cc1 do in these assays?
JMJD2A Tudor: 25µM*; HP1b chromo inh: 13µM*; L3MBTL1 inh: inconclusive; BAZ2B inh: 14µM*

What do the screens show for `Cc1noc(NS(=O)(=O)c2ccc(NC(=O)CSc3nc4c(cc3C#N)CCCCC4)cc2)c1C`?
JMJD2A Tudor: -34%; G9a inh: 79µM*; HP1b chromo inh: -8%; BAZ2B inh: -8%

How did COc1ccc(NC(=O)Cn2c(=O)n(-c3ccccc3)c(=O)c3c4c(sc32)CCCC4)cc1 do in these assays?
JMJD2A Tudor: -3%; G9a inh: 10%[59 µM]; HP1b chromo inh: 32%; BAZ2B inh: 3%

What do the screens show for `C=CCN=C1N[C@@H](c2cccc(C(F)(F)F)c2)C(C(=O)OC)=C(C)N1CC`?
JMJD2A Tudor: inconclusive; G9a inh: 28µM*!; HP1b chromo inh: 32%; L3MBTL1 inh: 12%; BAZ2B inh: inconclusive

Results for CCOc1cc(C2C3=C(CC(C)(C)CC3=O)Nc3n[nH]c(C)c32)ccc1O (stereo not drawn) ?
JMJD2A Tudor: -3%; G9a inh: -34%; HP1b chromo inh: 33%; BAZ2B inh: -19%

Results for OCc1ccc(O)c2ncccc12 ?
JMJD2A Tudor: 40µM*; G9a inh: 1%[0.501 µM]; HP1b chromo inh: 21%; L3MBTL1 inh: 18µM*; BAZ2B inh: 1.4µM*

Results for Cc1cc[n+](-c2ccccc2)c2ccccc12 ?
JMJD2A Tudor: -23%; G9a inh: 25µM*; HP1b chromo inh: 39%; L3MBTL1 inh: 8%; BAZ2B inh: -34%

How did COc1ccc(-c2cc(=O)c3c(O)cc(OC4OC(COC5OC(C)C(O)C(O)C5O)C(O)C(O)C4O)cc3o2)cc1O (stereo not drawn) do in these assays?
JMJD2A Tudor: -16%; G9a inh: 2%[12.7 µM]; HP1b chromo inh: 15%; L3MBTL1 inh: -14%; BAZ2B inh: -21%

What do the screens show for `C/C(=N\Nc1nc2ccccc2[nH]1)c1cc2ccccc2o1`?
JMJD2A Tudor: 45µM*; G9a inh: 45µM*; HP1b chromo inh: inconclusive; L3MBTL1 inh: -7%; BAZ2B inh: inconclusive

How did O=C(COC(=O)COc1ccc(Cl)cc1)NC1CCCC1 do in these assays?
JMJD2A Tudor: -5%; G9a inh: 4%[2.33 µM]; HP1b chromo inh: 27%; L3MBTL1 inh: 1%; BAZ2B inh: -1%

Results for Cc1ccc(-n2nc(C)c3c2OC(N)=C(C#N)C3c2ccco2)cc1 (stereo not drawn) ?
JMJD2A Tudor: 56µM*; G9a inh: inconclusive; HP1b chromo inh: 45µM*; L3MBTL1 inh: inconclusive; BAZ2B inh: 18µM*

Results for O=C(OCC#CCSc1nnc(-c2cccc3ccccc23)o1)c1ccc(F)cc1F ?
JMJD2A Tudor: 26%

How did CC(C)CCNC(=O)c1cnc2sc(N3CCCCC3)nn2c1=O do in these assays?
JMJD2A Tudor: 1%; G9a inh: 8%[59 µM]; HP1b chromo inh: 25%; BAZ2B inh: 1%

How did Cn1cnnc1Sc1ccc(C(=O)OCC(=O)Nc2cc(Cl)cc(Cl)c2)cc1[N+](=O)[O-] do in these assays?
JMJD2A Tudor: inconclusive; G9a inh: 16µM*; HP1b chromo inh: -9%; L3MBTL1 inh: -16%; BAZ2B inh: -39%
